Shown are actives, neighbours in structure and some others; about 4.6% of the full set was active somewhere.
GAA850 FXN act = FXN promoter activators, primary screen, cell-based, luciferase luminescence, HEK293 lucGAA850 | HEK293 lucGAA850 FXN promoter luciferase reporter, 24 h; percent of 10 µM SAHA response | activation, % at 6 µM | AID 540364, 2011 | 0.56% of 360,000 active;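 active = activation above the average of all compounds screened plus 3 SD, cutoff fixed separately per campaign, cut at about 7.5% in these data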;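 note: 0% = DMSO wells and 100% = 10 µM SAHA wells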
HSF-1 act = HSF-1 activators, primary screen, NIH3T3-HGL cells, MG132 stress, luminescence, single point; NIH3T3-HGL HSF-1 luciferase reporter, 8 h; 100% = twice DMSO control signal; activation, % at 9 µM; 1.7% of 300,000 active;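 active = mean replicate activation of at least 50% with a set share of replicates each reaching 50%; inconclusive = only one of those two conditions met; inactive = mean below 50% and too few replicates reaching it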;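 note: 0% = median of the neutral control wells and 100% = twice that signal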
HSF1 inhib = HSF1 inhibitors in luciferase reporter cells, primary screen, cell-based, NIH3T3, luminescence | 0.77% of 300,000 active | activity change, negative = inhibition, % at 7.5 µM (by protocol) | NIH3T3-HGL HSE-luciferase, MG132-induced, luminescence 8 h; active compounds read low;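 active = more than half of replicate wells show activity change below -50%, luminescence cut by over half; inconclusive = some wells, but at most half, below -50%; inactive = no replicate well below -50%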;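 note: luciferase reports HSF-1 transcriptional activity via heat shock element; 0% = median of DMSO wells and -100% = zero luminescence signal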
AHR act = AHR activators, primary screen, cell-based, luminescence, luciferase reporter, human | activation, % at 5 µM | Aryl hydrocarbon receptor (Homo sapiens), P35869 | 2.5% of 320,000 active | AHR-responsive luciferase reporter cells; in the data active = activation above about 47%;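 note: 0% = vehicle wells and 100% = reference agonist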
Target sequence (P35869 whole entry, looked up): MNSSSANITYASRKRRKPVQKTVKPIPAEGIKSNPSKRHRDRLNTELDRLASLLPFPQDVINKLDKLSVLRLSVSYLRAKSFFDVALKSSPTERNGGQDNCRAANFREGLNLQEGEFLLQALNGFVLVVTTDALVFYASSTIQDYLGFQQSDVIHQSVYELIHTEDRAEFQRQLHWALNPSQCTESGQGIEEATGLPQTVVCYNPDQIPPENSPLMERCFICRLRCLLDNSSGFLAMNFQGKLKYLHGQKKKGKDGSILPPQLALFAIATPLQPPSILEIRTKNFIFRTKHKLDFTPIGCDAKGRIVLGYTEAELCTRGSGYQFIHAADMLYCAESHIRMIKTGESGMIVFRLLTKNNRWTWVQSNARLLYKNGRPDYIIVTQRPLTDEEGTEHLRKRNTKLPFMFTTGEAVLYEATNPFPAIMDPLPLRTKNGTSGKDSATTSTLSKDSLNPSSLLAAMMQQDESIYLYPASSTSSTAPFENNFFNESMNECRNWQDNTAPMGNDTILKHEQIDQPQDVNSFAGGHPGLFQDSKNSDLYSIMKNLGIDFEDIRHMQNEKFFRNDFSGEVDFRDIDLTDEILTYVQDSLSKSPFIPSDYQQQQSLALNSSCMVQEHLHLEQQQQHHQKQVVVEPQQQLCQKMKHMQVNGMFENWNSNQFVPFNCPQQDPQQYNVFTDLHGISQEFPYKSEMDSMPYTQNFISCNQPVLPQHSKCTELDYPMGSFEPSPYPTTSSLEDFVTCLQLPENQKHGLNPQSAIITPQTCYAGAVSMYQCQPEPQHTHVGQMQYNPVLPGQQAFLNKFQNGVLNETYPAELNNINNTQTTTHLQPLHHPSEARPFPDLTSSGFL
Numbers without * were called inactive.

How did Cc1nn(-c2ccccn2)c2c1C(c1ccsc1)C1=C(CCCC1=O)N2 (configuration not stated) do in these assays?
GAA850 FXN act: -0.1; HSF-1 act: 22.8; HSF1 inhib: 13.0; AHR act: -0.6

How did CCOCC(=O)Nc1c(C(=O)Nc2ccccc2OC)oc2ccccc12 do in these assays?
GAA850 FXN act: 0.2; HSF-1 act: -3.3; HSF1 inhib: -4.2; AHR act: 73.0*

What do the screens show for `Cc1cccc(CSC2=NN3CCCC(=O)N=C3S2)c1`?
GAA850 FXN act: 4.6; HSF-1 act: -7.5; HSF1 inhib: 4.9; AHR act: 2.4

Results for O=C(Oc1ccc(-c2nnco2)cc1)N1CCOCC1 ?
GAA850 FXN act: -2.4; HSF-1 act: 5.0; HSF1 inhib: -2.8; AHR act: 3.2

How did Cc1ccc(OCCCCn2cnc3ccccc32)cc1 do in these assays?
GAA850 FXN act: -0.4; HSF-1 act: -79.2; HSF1 inhib: -78.5*; AHR act: 7.2

Results for O=C(O)C(S)C(S)C(=O)O (configuration not stated) ?
GAA850 FXN act: -0.8; HSF-1 act: -3.4; HSF1 inhib: -6.2; AHR act: -0.6

How did O=C(NCCN1CCOCC1)c1cc(-c2ccc(F)cc2)on1 do in these assays?
GAA850 FXN act: 6.3; HSF-1 act: 22.6; HSF1 inhib: 8.3; AHR act: 19.1

What do the screens show for `COc1ccc(C(=O)Nc2nnc(C(F)(F)F)s2)cc1`?
GAA850 FXN act: 2.7; HSF-1 act: 18.2; HSF1 inhib: 8.3; AHR act: 58.6*

What do the screens show for `Cc1cccnc1NC(=O)c1sc2ccccc2c1Cl`?
GAA850 FXN act: 6.2; HSF-1 act: 36.1; HSF1 inhib: 24.1; AHR act: 69.2*

What do the screens show for `COc1cc(OC)cc(C(=O)c2c(C)c(C#N)c3ccccn23)c1`?
GAA850 FXN act: -1.1; HSF-1 act: -18.8; HSF1 inhib: -7.9

What do the screens show for `Oc1ccc(C2C(c3ccccc3)=NN=C(c3ccc(Cl)cc3)N2O)c(O)c1` (configuration not stated)?
GAA850 FXN act: -0.5; HSF-1 act: 21.0; HSF1 inhib: 19.9; AHR act: 47.7*

Results for CCOC(=O)/C=C/C(=O)N1CCc2ccccc21 ?
GAA850 FXN act: -1.6; HSF-1 act: 84.2*; HSF1 inhib: 62.3; AHR act: 11.0

How did O=C(OCC(=O)N1CCc2ccccc21)c1cccnc1 do in these assays?
GAA850 FXN act: -1.2; HSF-1 act: 8.0; HSF1 inhib: 3.3; AHR act: 2.7

Results for O=C(O)c1ccc(N2N=C(c3ccccc3)CC2c2ccccc2)cc1 (configuration not stated) ?
GAA850 FXN act: 1.5; HSF-1 act: -9.6; HSF1 inhib: -5.9; AHR act: 0.5

How did Cc1ccccc1S(=O)(=O)Cc1ccc(C(=O)N2CCN(c3ncccn3)CC2)o1 do in these assays?
GAA850 FXN act: -2.7; HSF-1 act: 8.4; HSF1 inhib: 2.0; AHR act: 1.6

What do the screens show for `CCCCn1c(N)c(N(CCOC)C(=O)C2CC(=O)N(Cc3ccco3)C2)c(=O)[nH]c1=O` (configuration not stated)?
GAA850 FXN act: 0.6; AHR act: 0.2

Results for COc1ccc(NC(=O)N(Cc2cc3cc(OC)c(OC)cc3[nH]c2=O)CC2CCCO2)cc1 (configuration not stated) ?
GAA850 FXN act: 0.9; HSF-1 act: 7.1; HSF1 inhib: 6.7; AHR act: 14.0

What do the screens show for `Cc1csc(NC(=O)CCc2nc3ccccc3s2)n1`?
GAA850 FXN act: 1.4; HSF-1 act: 52.4*; HSF1 inhib: 19.3; AHR act: 15.4

What do the screens show for `Cn1c(Cc2nc3ccccc3n2C)nc2ccccc21`?
GAA850 FXN act: 1.3; HSF-1 act: -0.1; HSF1 inhib: -12.3; AHR act: 7.0

How did Fc1ccc(Br)cc1C1C=C(c2ccc(Br)s2)Nc2ncnn21 (configuration not stated) do in these assays?
GAA850 FXN act: 2.8; HSF-1 act: 13.0; HSF1 inhib: 3.1; AHR act: 4.2

How did Cc1cc(C(=O)COC(=O)c2n[nH]c3ccccc23)c(C)n1CC1CCCO1 (configuration not stated) do in these assays?
GAA850 FXN act: -5.3; HSF-1 act: -83.5; HSF1 inhib: -80.5*; AHR act: 2.5

How did Cc1ccc2cccc(NC(=S)NC(=O)c3ccnn3C)c2n1 do in these assays?
GAA850 FXN act: 4.6; HSF-1 act: 17.4; HSF1 inhib: 0.7; AHR act: 54.7*

Results for COC(=O)c1cccnc1-n1c(=O)c2cccnc2n(Cc2cccc(C(F)(F)F)c2)c1=O ?
GAA850 FXN act: 3.6; HSF-1 act: -8.1; HSF1 inhib: 6.6; AHR act: -0.3

How did O=C(NC12CC3CC(CC(C3)C1)C2)N1CCN(C(=O)C2CCCO2)CC1 (configuration not stated) do in these assays?
GAA850 FXN act: 5.0; HSF-1 act: -63.6; HSF1 inhib: -54.5*; AHR act: -0.1

How did C=CCOc1ccccc1CNc1ccc2c(c1)OCCO2 do in these assays?
GAA850 FXN act: -11.0; HSF-1 act: -37.9; HSF1 inhib: inconclusive; AHR act: 1.8

Results for Cc1ccc(NC2CCCN(C(=O)CCc3scnc3C)C2)cc1C (configuration not stated) ?
GAA850 FXN act: 0.1; HSF-1 act: 34.6; HSF1 inhib: 8.6; AHR act: 50.2*

How did CCN(CC(=O)Nc1c(C(=O)OC)[nH]c2ccccc12)c1ccc2c(c1)OCO2 do in these assays?
GAA850 FXN act: -1.8; HSF-1 act: -3.1; HSF1 inhib: -11.4; AHR act: 9.8

How did O=C(Nc1ccccc1N1CCOCC1)C1=COCCO1 do in these assays?
GAA850 FXN act: -1.5; HSF-1 act: 13.3; HSF1 inhib: -5.0; AHR act: -1.4

Results for COc1ccc(C(=O)COc2nc(C)cc(C)c2C#N)cc1 ?
GAA850 FXN act: -0.1; HSF-1 act: 4.9; HSF1 inhib: 7.5; AHR act: 47.2*

How did O=C(Nc1ccc(Cl)cn1)c1cccc2c(Br)cccc12 do in these assays?
GAA850 FXN act: -1.3; HSF-1 act: 38.1; HSF1 inhib: 28.6; AHR act: 74.1*

Results for CCCn1c(SCC(=O)N2c3ccccc3CC2C)n[nH]c1=O (configuration not stated) ?
GAA850 FXN act: 1.5

Results for CC(=O)c1c(C)n([O-])c2ccc(C)cc2[n+]1=O ?
GAA850 FXN act: 1.7; HSF-1 act: -17.4; HSF1 inhib: -6.3; AHR act: 59.6*

What do the screens show for `Cc1cc(C(=O)Nc2ccc(F)cc2)c2ccccc2n1`?
GAA850 FXN act: 2.8; HSF-1 act: 2.4; HSF1 inhib: 2.6; AHR act: 56.2*

Compound activity (PubChem)
